Test results: PubChem BioAssay AID1159580 (chemical genetic matrix, 2015)
Hit rate of the full screen: of about 5,500 compounds, about 2,000 (36%) were called active. Inconclusive results (about 18%) are left out. Cut-off read from the data, not from the text of the source: active = normalized growth mostly below about 0.91 (no sharp cut-off); inconclusive = no clear call, values can overlap the other calls; inactive = mostly above about 0.92. This is one part of the list.

Assay: chemical genetic growth profiling, strain panel (AID 1159580);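 note: tested at 20 µM; growth read once vehicle control cultures reached saturation at 30 °C; 1 = growth at the plate median or of vehicle wells; lower values mean less growth of the strain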
Conditions: S. cerevisiae deletion strains, growth OD

Measured: normalized growth

O=C1Nc2ccccc2/C1=C\c1c[nH]c2ccccc12
inactive: locus YBR135W, strain CKS1, active compounds read low 0.926 | locus YDL028C, strain MPS1, active compounds read low 0.927 | locus YDL108W, strain KIN28, active compounds read low 0.924 | locus YJR016C, strain ILV3, active compounds read low 0.914 | locus YPR111W, strain DBF20, active compounds read low 0.93
active: locus YAR019C, strain CDC15, active compounds read low 0.472 | locus YBL105C, strain PKC1, active compounds read low 0.627 | locus YBR136W, strain MEC1, active compounds read low 0.88 | locus YBR160W, strain CDC28, active compounds read low 0.843 | locus YDL017W, strain CDC7, active compounds read low 0.717 | locus YDL101C, strain DUN1, active compounds read low 0.491 | locus YDL132W, strain cdc53, active compounds read low 0.628 | locus YDL214C, strain PRR2, active compounds read low 0.289 | locus YDR052C, strain DBF4, active compounds read low 0.91 | locus YDR054C, strain cdc34, active compounds read low 0.432 | locus YDR226W, strain ADK1, active compounds read low 0.84 | locus YDR477W, strain SNF1, active compounds read low 0.135 | locus YER123W, strain YCK3, active compounds read low 0.249 | locus YER133W, strain GLC7, active compounds read low 0.202 | locus YFL009W, strain cdc4, active compounds read low 0.526 | locus YFL029C, strain CAK1, active compounds read low 0.472 | locus YFR003C, strain YPI1, active compounds read low 0.894 | locus YFR019W, strain FAB1, active compounds read low 0.168 | locus YFR028C, strain CDC14, active compounds read low 0.753 | locus YGR040W, strain KSS1, active compounds read low 0.164 | locus YGR052W, strain FMP48, active compounds read low 0.126 | locus YGR092W, strain DBF2, active compounds read low 0.109 | locus YHR030C, strain SLT2, active compounds read low 0.101 | locus YHR079C, strain IRE1, active compounds read low 0.1 | locus YHR082C, strain KSP1, active compounds read low 0.136 | locus YHR205W, strain SCH9, active compounds read low 0.0414 | locus YIL147C, strain SLN1, active compounds read low 0.814 | locus YJL095W, strain BCK1, active compounds read low 0.0968 | locus YJL157C, strain FAR1, active compounds read low 0.239 | locus YJR066W, strain TOR1 (second series), active compounds read low 0.111 | locus YJR066W, strain TOR1, active compounds read low 0.111 | locus YKL048C, strain ELM1, active compounds read low 0.325 | locus YKL067W, strain YNK1, active compounds read low 0.407 | locus YKL101W, strain HSL1, active compounds read low 0.242 | locus YKL193C, strain SDS22, active compounds read low 0.618 | locus YKL203C, strain TOR2, active compounds read low 0.123 | locus YLR113W, strain HOG1, active compounds read low 0.118 | locus YLR133W, strain CKI1, active compounds read low 0.19 | locus YLR403W, strain SFP1, active compounds read low 0.108 | locus YML070W, strain DAK1, active compounds read low 0.219 | locus YMR001C, strain CDC5, active compounds read low 0.781 | locus YMR205C, strain PFK2 (second series), active compounds read low 0.401 | locus YMR277W, strain FCP1, active compounds read low 0.548 | locus YNL006W, strain LST8, active compounds read low 0.454 | locus YNL020C, strain ARK1, active compounds read low 0.19 | locus YNL161W, strain CBK1, active compounds read low 0.639 | locus YNL183C, strain NPR1, active compounds read low 0.133 | locus YNL207W, strain RIO2, active compounds read low 0.605 | locus YNL222W, strain SSU72, active compounds read low 0.674 | locus YNL307C, strain MCK1 (second series), active compounds read low 0.134 | locus YOL078W, strain AVO1, active compounds read low 0.609 | locus YOL136C, strain PFK27, active compounds read low 0.254 | locus YOR061W, strain CKA2, active compounds read low 0.244 | locus YOR119C, strain RIO1, active compounds read low 0.154 | locus YOR231W, strain MKK1, active compounds read low 0.125 | locus YOR329C, strain SCD5, active compounds read low 0.612 | locus YPL031C, strain PHO85, active compounds read low 0.112 | locus YPL153C, strain RAD53, active compounds read low 0.124 | locus YPL204W, strain HRR25, active compounds read low 0.125 | locus YPL209C, strain IPL1, active compounds read low 0.694 | locus YPL256C, strain CLN2, active compounds read low 0.128 | locus YPR025C, strain CCL1, active compounds read low 0.753 | locus YPR106W, strain ISR1, active compounds read low 0.863 | strain NNK1, active compounds read low 0.527 | strain TSCII, active compounds read low 0.384
